In PubChem BioAssay AID641 (Vanderbilt High Throughput Screening Facility, 2007):
In all, about 58,000 compounds went through this assay and about 3,400 (5.9%) were called active.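 The calls were made as follows: active = luminescence count or its row- and column-corrected plate score outside the 99.7% band of the plate's sample wells, on either side; inactive = the rest.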 The full list was thinned out, with actives kept by preference.

Each compound was assayed against D(1A) dopamine receptor (Homo sapiens) (UniProt P21728) (assay: D1 CRE-luciferase signal change, two-sided – cell-based, HEK293 D1, dopamine EC30, D1 allosteric modulator project, primary screen (AID 641)). Conditions: dopamine EC30 potentiation, at 10 µM, actives deviate in either direction.
Chain of D(1A) dopamine receptor (Homo sapiens) (P21728 whole entry, looked up): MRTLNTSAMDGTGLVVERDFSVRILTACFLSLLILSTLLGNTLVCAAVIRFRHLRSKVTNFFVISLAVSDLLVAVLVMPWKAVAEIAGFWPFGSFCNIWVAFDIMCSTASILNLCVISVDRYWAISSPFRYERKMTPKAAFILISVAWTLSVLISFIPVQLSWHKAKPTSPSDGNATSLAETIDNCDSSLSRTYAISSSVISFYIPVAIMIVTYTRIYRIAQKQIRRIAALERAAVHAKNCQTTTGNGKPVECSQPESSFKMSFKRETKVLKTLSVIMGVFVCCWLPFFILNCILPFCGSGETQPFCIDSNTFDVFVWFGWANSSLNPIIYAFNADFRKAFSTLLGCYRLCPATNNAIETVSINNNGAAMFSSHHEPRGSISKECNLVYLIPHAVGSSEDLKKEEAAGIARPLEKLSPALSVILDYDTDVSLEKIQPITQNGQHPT

Compound | B-score
CCOC(=O)c1c(NC(=O)CSc2nnc(Cc3csc(N)n3)n2C)sc(C)c1C | 4.94 (active)
Cc1cc(NC(=O)CN2CCCCC2C)nc2c1c(=O)oc1ccccc12 (configuration not stated) | -0.0379 (inactive)
Cc1ccc(OCc2nc(C#N)c(N3CCCC3)o2)cc1 | 2.17 (inactive)
C/C(O)=C\c1nc(=O)c2c(C)cc(C)nc2n1-c1ccccc1 | 0.549 (inactive)
c1coc(-c2nc3nc4ccccc4n3nc2-c2ccco2)c1 | 2.64 (active)
CC1CCC(NC(=O)c2ccc(N3CCCC3=O)cc2)CC1 (configuration not stated) | -0.328 (inactive)
CCCCNc1nc2ccccc2nc1NS(=O)(=O)c1cccs1 | 19.3 (active)
CCCSc1nc2c(c(=O)n(C)c(=O)n2C)n1Cc1ccc(C)cc1 | 1.94 (inactive)
COc1ccc(C2CC(c3ccc(Cl)cc3Cl)Nc3nc(N)nn32)cc1OC (configuration not stated) | -0.179 (inactive)
Cc1cc(C(=O)N2CCN(c3ccccn3)CC2)c(C)o1 | -0.0773 (inactive)
Fc1ccc(OCc2nn3c(Cn4nnc5ccccc54)nnc3s2)cc1 | -0.628 (inactive)
CCCCc1nc2ccccc2c(=O)n1NC(=O)c1c(O)c2cccc3c2n(c1=O)CC3 | -0.934 (inactive)
O=C(CSc1nnc2ccccn12)c1ccccc1 | -0.291 (inactive)
Cc1ccc(C(c2nnnn2C(C)(C)C)N2CCc3ccccc3C2)cc1 (configuration not stated) | -2.5 (active)
CC(C)C(=O)Nc1cccc(C(=O)Nc2ccc3c(c2)OCO3)c1 | -3.26 (active)
CSC1=NCCN1C(=O)c1ccc(S(=O)(=O)N2CCOCC2)cc1 | -0.521 (inactive)
CCOC(=O)N1CCN(C(=O)c2cnc3n(c2=O)CCS3)CC1 | 0.461 (inactive)
CCCn1c(=NC(C)=O)c(C(=O)OCC)cc2c(=O)n3ccccc3nc21 | 4.16 (active)
CCOc1ccc(Cn2nnc(C(=O)NCc3ccccc3)c2N)cc1 | 0.835 (inactive)
CCn1cc(C(=O)N2CCN(Cc3ccc4c(c3)OCO4)CC2)c2cc(OC)c(OC)cc2c1=O | -1.2 (inactive)
Cc1cc(C)nc(SCc2ccccc2C#N)n1 | 1.42 (inactive)
CCOc1ccccc1Oc1cn[nH]c1-c1ccc(OC)cc1O | -0.51 (inactive)
O=C1C(C=NCC2CCCO2)=C(O)c2ccccc21 (configuration not stated) | -0.132 (inactive)

Compound | B-score
COc1ccc(OC)c(C(=O)c2coc3ccc(OC)cc23)c1 | 0.803 (inactive)
COC(=O)COc1ccc2oc(=O)cc(C)c2c1 | 0.00198 (inactive)
COC(=O)c1ccc(/C=N\n2c(C)nnc2C)cc1 | -1.78 (inactive)
CCSC1=C(C#N)C(=O)n2c1cc1c2CCCC1 | -0.914 (inactive)
O=c1c2ccccc2nc(CSc2nnnn2-c2ccccc2)n1-c1ccccc1 | 0.263 (inactive)
O=C(c1cccs1)N(C(=O)c1cccs1)c1ccccn1 | -0.339 (inactive)
Cc1cccc(NC(=O)C2CCN(S(=O)(=O)c3cccc4cccnc34)CC2)c1 | -1.64 (inactive)
N#Cc1nc(-c2ccc(OCc3ccccc3)cc2)oc1NCCCN1CCOCC1 | -0.727 (inactive)
Cn1nnnc1SCC(=O)N1CCN(Cc2ccccc2)CC1 | 0.031 (inactive)
CCOc1cc(-c2noc(CCC(=O)N3CCOCC3)n2)ccc1OC | 13.7 (active)
COc1cc(-c2nn3c(-c4cccc(C)c4)nnc3s2)cc(OC)c1OC | 5.22 (active)
CCN1C(=O)CS/C1=N\c1nccs1 | 0.211 (inactive)
CC(=O)Nc1ccc(S(=O)(=O)N2CCCC2C(=O)O)cc1 (configuration not stated) | -0.232 (inactive)
COCCCNC(=O)c1c(F)c(F)c(F)c(F)c1F | -0.712 (inactive)
CN(C)CCCNc1c2c(c(C#N)c3nc4ccccc4n13)CCC2 | 0.142 (inactive)
CCCSc1nc2c(c(=O)[nH]c(=O)n2C)n1CCc1ccccc1 | 18 (active)
COc1ccc(-n2nnc3c(=O)n(CC(=O)OCc4ccccc4)cnc32)cc1 | -0.218 (inactive)
COc1ccc(-c2nnc(SCC(=O)NC3CCCCC3)o2)cc1OC | 5.11 (active)
CC(=O)Oc1ccc(C)cc1N1C(=O)c2ccc(C(=O)O)cc2C1=O | -0.324 (inactive)
CCc1ccccc1NC(=O)c1cccs1 | -0.318 (inactive)
COc1ccccc1CNC(=O)C1CCCN(S(=O)(=O)c2cccc3cccnc23)C1 (configuration not stated) | -0.155 (inactive)
Cc1nonc1NC(=O)c1ccccc1Br | -0.0424 (inactive)
O=C(Oc1ccccc1)c1ccc2nccnc2c1 | 0.299 (inactive)

Compound | B-score
O=C1CCCC2=C1C(c1cccs1)n1nc(SCc3ccccc3)nc1N2 (configuration not stated) | 0.252 (inactive)
CCOC(=O)C1=C(C)NC(=O)N(C(C)=O)C1c1ccc(Cl)cc1 (configuration not stated) | -0.258 (inactive)
Cc1ccc(C(c2nnnn2CS(=O)(=O)c2ccc(C)cc2)N2CCC(C(N)=O)CC2)cc1 (configuration not stated) | 0.737 (inactive)
CCn1cc(C(=O)NCc2ccc(OC)cc2OC)c(=O)c2ccc(C)nc21 | 5.55 (active)
Cc1c(C(=O)NCC2CCCO2)sc2nc(-c3ccccc3)cn12 (configuration not stated) | 0.33 (inactive)
CS(=O)(=O)N1CCN(C(=O)Cc2ccccc2)CC1 | -1.05 (inactive)
CCOc1cccc(C(=O)Nc2cccnc2)c1 | 0.108 (inactive)
Cc1cc(C)c2nc(N3CCCC3)c(C#N)cc2c1 | 0.082 (inactive)
COc1cccc(-c2nnc(NC(=O)c3ccc(S(=O)(=O)N(CC(C)C)CC(C)C)cc3)o2)c1 | -2.79 (active)
Cc1ccc(S(=O)(=O)NC(C)C(=O)Nc2ccccc2C(=O)N2CCCC2)cc1 (configuration not stated) | -1.42 (inactive)
Cc1cccc(Cn2c(SCCO)nc3c2c(=O)n(C)c(=O)n3C)c1 | 0.248 (inactive)
c1ccc2c(NCC3CCCO3)nc(-c3ccncc3)nc2c1 (configuration not stated) | 6.75 (active)
COc1ccc(NC(=O)c2cccc(NC(=O)c3ccco3)c2)c(OC)c1 | -0.0282 (inactive)
N#CCCN1CCN(S(=O)(=O)c2ccc(S(=O)(=O)NC3CC3)cc2)CC1 | -0.0246 (inactive)
COc1cccc(NC(=O)CN(C)S(=O)(=O)c2ccc(C)cc2)c1 | -0.881 (inactive)
CCN(CC)C(=O)C1CCC(C)(C(=O)O)C1(C)C (configuration not stated) | -0.39 (inactive)
C=CCNc1nc(C)nc(OC)n1 | 0.422 (inactive)
Cc1nc2cc(-c3ccc(F)cc3)nn2c(N2CCOCC2)c1C | 3.86 (inactive)
O=c1/c(=C/c2ccc(CNS(=O)(=O)c3ccccc3)o2)sc2n1CCN=2 | -0.139 (inactive)
Cn1c(Cc2csc(N)n2)nnc1SC/C=C/c1ccccc1 | 0.477 (inactive)
CCc1ccc(-c2nnn(Cc3nn[nH]n3)n2)cc1 | -0.837 (inactive)
